# Measured values taken from PubChem BioAssay (NCATS).
# Records with an inconclusive call do not appear. Entries that show only a call come without a potency. Calls of active or inactive are those of the source. Unless noted, the call rests on the fitted dose curve; in most records, active means well fitted curve in the direction sought with a large enough effect; inconclusive means small, poorly fitted or top-dose-only effect, or another doubt; inactive means no such curve, though single readings can be large; an effect the other way counts as inactive or inconclusive. Numbered stars: 1 amine (or outer) side, 2 acyl side, 3 side chain; on linkers, the order of the positions; unused ones are H or OH. Bridge positions count the residues as written; N and C are the ends. Square brackets hold non-standard residues; d marks the D form. Peptide text beside a SMILES is read from it. I, II: the chains in the order shown. Actinocin(9to1) = Cc1c2oc3c(C)ccc(C(=O)[*:1])c3nc-2c(C(=O)[*:2])c(N)c1=O; NMeV = CN[C@H](C(=O)O)C(C)C; Sar = CNCC(=O)O
# How the values were obtained:
# [1] = biological target: Atrial natriuretic peptide receptor 1 (Homo sapiens) (UniProt P16066); experiment: Natriuretic polypeptide receptor (hNpr1) antagonism - Pilot screen (AID 1347049; calls by dose curve;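 further: agonist-evoked cGMP luminescence read 20 min after hNppA addition; series mostly up to about 58 µM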)
# Summary of the method: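 HEK293 cells expressing hNpr1 and GloSensor cGMP luciferase, 1500/well, loaded with 2% GloSensor reagent 2 h, compound 30 min at room temperature; luminescence read before and 20 min after 0.1 nM hNppA stimulation.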
# [2] = biological target: Atrial natriuretic peptide receptor 2 (Homo sapiens) (UniProt P20594); experiment: Natriuretic polypeptide receptor (hNpr2) antagonism - Pilot subtype selectivity assay (AID 1347050; calls by dose curve)
# Summary of the method: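 HEK293 cells expressing hNpr2 and a GloSensor cGMP luciferase sensor, 1500/well, preloaded 2 h with 2% GloSensor reagent, compound 30 min, then 1 nM hNppC for 20 min. Antagonism from luminescence after versus baseline pre-read; LOPAC in 1:5 titrations.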
# [3] = biological target: Parathyroid hormone/parathyroid hormone-related peptide receptor (Homo sapiens) (UniProt Q03431); experiment: qHTS for PTHR1 Agonists: Optimization Screen against the NCGC LOPAC library (AID 1347079);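 further: GloSensor cAMP luminescence in HEK-293 GP2 cells expressing human PTHR1 with IBMX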
# Summary of the method: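 Agonist readout: GloSensor cAMP luminescence, read after 15 min at room temperature. HEK-293-derived GP2 line carries PTHR1; compounds tested as a titration for 1 hr at 37C in presence of IBMX. M-PTH (1-15) served as control.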
# [4] = NS1 protein of Zika virus - qHTS assay to identify small molecule inhibitors in human HEK 293 cells (AID 1347053); further: series mostly up to about 46 µM; nearly all actives have a fitted effect of over 55% in size
# Summary of the method: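 Inhibition of NS1 expression was scored in HEK 293 cells given compound 1 h ahead of MR766 virus (MOI = 0.5). Following 24 h at 37 C, two anti-NS1 antibodies generated a TR-FRET signal, scaled between uninfected and infected controls.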
# [5] = Natriuretic polypeptide receptor (hNpr1) antagonism - Pilot counterscreen GloSensor control cell line (AID 1347045; calls by dose curve; further: series mostly up to about 38 µM)
# Summary of the method: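 Luminescence was read before and 20 min after adding 50 uM SNP, which stimulates soluble guanylyl cyclase. The HEK293 cells expressing the GloSensor cGMP sensor had been preloaded with 2% reagent for 2 h and treated with compound.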
# [6] = biological target: T1, Tyrosine-protein phosphatase non-receptor type substrate 1 (Homo sapiens) + Leukocyte surface antigen CD47 (Homo sapiens) (UniProt P78324+Q08722); experiment: CD47-SIRPalpha protein protein interaction - LANCE assay qHTS validation (AID 1347057; active means well fitted curve in the direction sought with a large enough effect in the signal ratio, with a control signal flat, not every such curve was filed as active; the % refers to the signal ratio; further: series mostly up to about 38 µM)
# Summary of the method: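 First, His-tagged CD47 and Eu-labelled anti-His antibody met the compound for 30 min; next, site-specifically biotinylated SIRPalpha was added for 30 min; finally streptavidin-APC was added before reading the TR-FRET ratio.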
# [7] = biological target: T1, Tyrosine-protein phosphatase non-receptor type substrate 1 (Homo sapiens) + Leukocyte surface antigen CD47 (Homo sapiens); experiment: CD47-SIRPalpha protein protein interaction - Alpha assay qHTS validation (AID 1347059);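 further: bead proximity luminescence from CD47 binding SIRPalpha after compound preincubation with SIRPalpha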; further: potency means the concentration at half of the fitted maximal effect
# Summary of the method: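 Biotinylated Avi-tagged SIRPalpha (25 nM) preincubated 30 min with compound, then His-tagged CD47 (12.5 nM) added 30 min; AlphaScreen with Ni-NTA acceptor and streptavidin donor beads. PBS pH 7.4, 0.05% IGEPAL, room temperature; 7-point titrations.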
# [8] = qHTS of pediatric cancer cell lines to identify multiple opportunities for drug repurposing: Primary screen for TC32 cells (AID 1347089); further: nearly all actives have a fitted effect of over 60% in size; further: potency means the concentration at half of the fitted maximal effect
# Summary of the method: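 Luminescent ATP read-out (CellTiter-Glo) of metabolically active TC32 cells after 48 h exposure. Concentration-response curves came from 11-point (MIPE, 0.78 nM–46 µM) or 8-point (NPC, 0.59 nM–46 µM) primary titrations; follow-up used 11 points.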
# [9] = qHTS of pediatric cancer cell lines to identify multiple opportunities for drug repurposing: Primary screen for DAOY cells (AID 1347090); further: nearly all actives have a fitted effect of over 55% in size; further: potency means the concentration at half of the fitted maximal effect
# Summary of the method: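 Viability measured as metabolically active cells via CellTiter-Glo luminescence following 48 hours of compound exposure, 11-point dilutions in confirmatory testing. 500-1,000 cells/well plated 5 hours before dosing; controls were DMSO and 2.3 µM bortezomib.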
# Sequence of Parathyroid hormone/parathyroid hormone-related peptide receptor (Homo sapiens) (Q03431 whole entry, looked up): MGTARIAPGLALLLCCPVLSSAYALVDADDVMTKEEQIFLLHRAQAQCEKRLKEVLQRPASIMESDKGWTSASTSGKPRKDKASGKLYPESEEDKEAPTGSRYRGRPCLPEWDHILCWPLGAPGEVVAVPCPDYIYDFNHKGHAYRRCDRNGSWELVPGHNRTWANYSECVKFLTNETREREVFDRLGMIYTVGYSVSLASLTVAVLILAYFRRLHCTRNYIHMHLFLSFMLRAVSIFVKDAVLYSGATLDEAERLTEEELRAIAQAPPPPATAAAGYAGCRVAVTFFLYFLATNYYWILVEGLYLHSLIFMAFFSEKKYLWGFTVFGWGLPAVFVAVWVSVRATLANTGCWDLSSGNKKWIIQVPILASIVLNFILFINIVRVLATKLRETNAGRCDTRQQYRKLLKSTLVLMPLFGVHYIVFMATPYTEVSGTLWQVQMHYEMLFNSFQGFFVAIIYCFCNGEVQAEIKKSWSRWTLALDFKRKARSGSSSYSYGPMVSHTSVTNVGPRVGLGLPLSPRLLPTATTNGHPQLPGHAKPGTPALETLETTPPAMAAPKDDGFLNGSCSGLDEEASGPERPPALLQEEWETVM
# Sequence of Atrial natriuretic peptide receptor 2 (Homo sapiens) (P20594 whole entry, looked up): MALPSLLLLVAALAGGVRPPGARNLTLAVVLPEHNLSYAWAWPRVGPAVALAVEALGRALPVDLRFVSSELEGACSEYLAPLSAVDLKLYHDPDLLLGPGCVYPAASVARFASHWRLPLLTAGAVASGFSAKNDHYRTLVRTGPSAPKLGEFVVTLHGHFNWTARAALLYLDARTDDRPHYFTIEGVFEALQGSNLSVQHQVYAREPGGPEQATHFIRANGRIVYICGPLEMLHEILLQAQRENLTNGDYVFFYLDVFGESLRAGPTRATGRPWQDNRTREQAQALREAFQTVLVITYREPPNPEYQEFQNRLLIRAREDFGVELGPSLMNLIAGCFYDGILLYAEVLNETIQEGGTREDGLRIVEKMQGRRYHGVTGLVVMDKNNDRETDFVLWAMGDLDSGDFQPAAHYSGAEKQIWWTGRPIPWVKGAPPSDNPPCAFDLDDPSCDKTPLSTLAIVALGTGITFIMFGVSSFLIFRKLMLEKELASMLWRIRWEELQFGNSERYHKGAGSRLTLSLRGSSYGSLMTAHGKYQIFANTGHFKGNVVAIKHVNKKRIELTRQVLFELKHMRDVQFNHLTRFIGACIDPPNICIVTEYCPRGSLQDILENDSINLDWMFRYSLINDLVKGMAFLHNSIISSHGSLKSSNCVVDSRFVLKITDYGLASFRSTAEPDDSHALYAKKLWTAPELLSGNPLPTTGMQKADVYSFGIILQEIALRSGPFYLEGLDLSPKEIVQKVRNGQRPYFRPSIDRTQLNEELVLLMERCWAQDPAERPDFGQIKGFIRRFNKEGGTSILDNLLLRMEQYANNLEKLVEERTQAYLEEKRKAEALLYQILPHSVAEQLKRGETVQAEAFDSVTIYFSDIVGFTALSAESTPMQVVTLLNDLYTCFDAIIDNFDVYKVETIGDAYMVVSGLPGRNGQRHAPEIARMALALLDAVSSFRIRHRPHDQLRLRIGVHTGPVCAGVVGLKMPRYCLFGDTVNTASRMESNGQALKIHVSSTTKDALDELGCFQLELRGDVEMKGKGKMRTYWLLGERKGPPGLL
# T1 sequence (P78324 whole entry, looked up): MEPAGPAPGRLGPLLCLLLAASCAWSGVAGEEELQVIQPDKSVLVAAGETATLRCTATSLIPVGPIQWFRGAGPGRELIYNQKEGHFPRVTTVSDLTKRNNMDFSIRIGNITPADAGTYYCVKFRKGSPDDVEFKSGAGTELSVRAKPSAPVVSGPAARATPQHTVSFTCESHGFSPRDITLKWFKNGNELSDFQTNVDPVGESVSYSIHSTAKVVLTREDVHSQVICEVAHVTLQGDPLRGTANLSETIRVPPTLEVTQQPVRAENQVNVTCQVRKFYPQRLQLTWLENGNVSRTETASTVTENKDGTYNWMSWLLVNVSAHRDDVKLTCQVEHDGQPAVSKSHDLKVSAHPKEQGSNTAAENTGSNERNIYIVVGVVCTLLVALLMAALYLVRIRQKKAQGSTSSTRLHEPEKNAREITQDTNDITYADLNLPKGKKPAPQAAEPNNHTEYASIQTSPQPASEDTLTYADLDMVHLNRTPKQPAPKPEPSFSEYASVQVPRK
# T1 sequence (Q08722 whole entry, looked up): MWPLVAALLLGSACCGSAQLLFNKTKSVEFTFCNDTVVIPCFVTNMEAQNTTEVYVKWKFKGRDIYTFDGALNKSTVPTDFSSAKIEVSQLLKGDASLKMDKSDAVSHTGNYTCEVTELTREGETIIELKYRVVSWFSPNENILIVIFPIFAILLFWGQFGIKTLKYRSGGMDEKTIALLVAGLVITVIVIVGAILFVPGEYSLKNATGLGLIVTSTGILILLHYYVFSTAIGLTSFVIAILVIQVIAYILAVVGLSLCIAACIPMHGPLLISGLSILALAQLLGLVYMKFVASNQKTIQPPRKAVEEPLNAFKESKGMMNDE
# Sequence of Atrial natriuretic peptide receptor 1 (Homo sapiens) (P16066 whole entry, looked up): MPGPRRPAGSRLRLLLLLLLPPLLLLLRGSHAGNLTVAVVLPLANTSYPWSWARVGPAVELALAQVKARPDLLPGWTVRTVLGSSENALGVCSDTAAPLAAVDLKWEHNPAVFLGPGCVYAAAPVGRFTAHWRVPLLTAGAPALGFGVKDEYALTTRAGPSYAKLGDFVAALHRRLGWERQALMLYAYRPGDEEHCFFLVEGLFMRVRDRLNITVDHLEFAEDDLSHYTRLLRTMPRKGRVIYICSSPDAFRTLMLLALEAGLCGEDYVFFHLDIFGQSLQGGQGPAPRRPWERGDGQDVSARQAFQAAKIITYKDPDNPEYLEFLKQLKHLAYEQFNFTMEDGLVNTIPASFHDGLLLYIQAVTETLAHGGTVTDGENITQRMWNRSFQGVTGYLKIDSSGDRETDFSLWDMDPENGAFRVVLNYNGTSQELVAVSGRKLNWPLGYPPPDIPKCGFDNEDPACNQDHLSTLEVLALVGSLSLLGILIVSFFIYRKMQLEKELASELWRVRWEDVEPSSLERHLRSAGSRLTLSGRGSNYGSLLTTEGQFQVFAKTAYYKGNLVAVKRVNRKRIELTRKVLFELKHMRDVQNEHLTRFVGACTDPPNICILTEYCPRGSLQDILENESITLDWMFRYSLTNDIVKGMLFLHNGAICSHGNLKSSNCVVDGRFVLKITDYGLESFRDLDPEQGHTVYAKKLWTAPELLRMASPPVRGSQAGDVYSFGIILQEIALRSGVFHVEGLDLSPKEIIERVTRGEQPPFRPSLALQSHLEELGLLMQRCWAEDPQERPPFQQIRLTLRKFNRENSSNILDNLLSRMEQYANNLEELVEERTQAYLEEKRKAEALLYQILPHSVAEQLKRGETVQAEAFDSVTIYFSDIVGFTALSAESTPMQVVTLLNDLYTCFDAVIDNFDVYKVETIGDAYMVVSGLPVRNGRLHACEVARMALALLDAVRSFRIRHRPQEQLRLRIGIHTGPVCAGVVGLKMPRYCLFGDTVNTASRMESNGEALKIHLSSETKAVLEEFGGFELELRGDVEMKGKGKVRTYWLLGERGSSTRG
smiles,measurement,setting,value
COc1cc(NS(C)(=O)=O)ccc1Nc1c2ccccc2nc2ccccc12,outcome,[1],inactive
same,outcome,[2],inactive
same,outcome,[3],inactive
CC(=O)N(O)CCCCCNC(=O)CCC(=O)N(O)CCCCCNC(=O)CCC(=O)N(O)CCCCCN,Potency,[4],inactive
CN1C2CCC1CC(OC(=O)c1c[nH]c3ccccc13)C2 (stereo not drawn),outcome,[5],inactive
same,outcome,[1],inactive
same,outcome,[2],inactive
same,Potency,[4],inactive
same,outcome,[6],inactive
same,Potency,[7],inactive
same,outcome,[3],inactive
N[C@@H](Cc1cnc[nH]1)C(=O)O,outcome,[5],inactive
same,outcome,[1],inactive
same,outcome,[2],inactive
same,Potency,[4],inactive
same,outcome,[6],inactive
same,Potency,[7],13.1 µM (active)
same,outcome,[3],inactive
CC(=O)CC(c1ccc([N+](=O)[O-])cc1)c1c(O)c2ccccc2oc1=O (stereo not drawn),Potency,[4],inactive
same,Potency,[8],inactive
same,Potency,[9],inactive
Oc1c(Cl)cc(Cl)cc1Sc1cc(Cl)cc(Cl)c1O,Potency,[4],inactive
same,Potency,[8],inactive
same,Potency,[9],inactive
Cc1onc(-c2c(Cl)cccc2Cl)c1C(=O)N[C@@H]1C(=O)N2[C@@H]1SC(C)(C)[C@@H]2C(=O)O,Potency,[4],inactive
same,Potency,[8],inactive
same,Potency,[9],inactive
COc1cccc2c1C(=O)c1c(O)c3c(c(O)c1C2=O)C[C@@](O)(C(C)=O)C[C@@H]3O[C@H]1C[C@H](N)[C@H](O)[C@H](C)O1,Potency,[4],inactive
same,Potency,[8],236 nM (active)
same,Potency,[9],1.06 µM (active)
CC(Cc1ccccc1)(NC(=O)CN)c1ccccc1 (stereo not drawn),Potency,[4],inactive
same,Potency,[8],inactive
same,Potency,[9],inactive
CC(=O)Oc1ccc(C(=C2CCCCC2)c2ccc(OC(C)=O)cc2)cc1,Potency,[4],inactive
same,Potency,[8],inactive
same,Potency,[9],inactive
Cc1c(C(N)=O)cc([N+](=O)[O-])cc1[N+](=O)[O-],Potency,[4],inactive
same,Potency,[8],inactive
CCN(CCCc1ccccc1)CCCc1ccccc1,Potency,[4],inactive
same,Potency,[8],inactive
same,Potency,[9],inactive
COC(=O)C1=C(C)NC(C)=C(C(=O)O[C@@H]2CCCN(Cc3ccccc3)C2)[C@@H]1c1cccc([N+](=O)[O-])c1,Potency,[4],inactive
same,Potency,[8],inactive
same,Potency,[9],inactive
CCCCOc1ccc(C(=O)CCN2CCCCC2)cc1,Potency,[4],inactive
same,Potency,[8],inactive
same,Potency,[9],inactive
"Cc1c2oc3c(C)ccc(C(=O)N[C@@H]4C(=O)N[C@H](C(C)C)C(=O)N5CCC[C@H]5C(=O)N(C)CC(=O)N(C)[C@@H](C(C)C)C(=O)O[C@@H]4C)c3nc-2c(C(=O)N[C@@H]2C(=O)N[C@H](C(C)C)C(=O)N3CCC[C@H]3C(=O)N(C)CC(=O)N(C)[C@@H](C(C)C)C(=O)O[C@@H]2C)c(N)c1=O (I: T[dV]P[Sar][NMeV] / II: T[dV]P[Sar][NMeV]; ester I:1-I:C, II:1-II:C; linker I:N-II:N via Actinocin(9to1))",Potency,[4],inactive
same,Potency,[8],14.9 nM (active)
CNCC[C@@H](Oc1ccccc1C)c1ccccc1,Potency,[4],inactive
same,Potency,[8],inactive
same,Potency,[9],inactive
CC1(C)O[C@@H]2[C@@H](CO[C@@]3(COS(N)(=O)=O)OC(C)(C)O[C@@H]23)O1,Potency,[4],inactive
same,Potency,[8],inactive
same,Potency,[9],inactive
CN(C)CC/C=C1\c2ccccc2Sc2ccc(Cl)cc21,Potency,[4],inactive
same,Potency,[8],inactive
same,Potency,[9],inactive
Cc1c(C)n(Cc2ccccc2)c2ccc(C(=O)OCCN(C)C)cc12,Potency,[4],inactive
same,Potency,[8],inactive
CC(=O)OCC(=O)[C@@]1(OC(C)=O)[C@@H](C)C[C@H]2[C@@H]3C[C@H](F)C4=CC(=O)C=C[C@]4(C)[C@@]3(F)[C@@H](O)C[C@@]21C,Potency,[4],inactive
same,Potency,[8],inactive
same,Potency,[9],inactive
COc1ccc(/C=C/C(=O)c2ccc(OC)cc2OC)cc1,Potency,[4],inactive
same,Potency,[8],inactive
CC(=O)Oc1ccc2c(c1)CC[C@@H]1[C@@H]2CC[C@]2(C)[C@@H](O)CC[C@@H]12,Potency,[4],inactive
same,Potency,[8],inactive
same,Potency,[9],inactive
Cc1ccc(C(=O)C(C)CN2CCCCC2)cc1 (stereo not drawn),Potency,[4],inactive
same,Potency,[8],inactive
same,Potency,[9],inactive
O=C1OCCN1/N=C/c1ccc([N+](=O)[O-])o1,Potency,[4],inactive
same,Potency,[8],inactive
same,Potency,[9],inactive
Clc1ccc2c(c1)CCc1cccnc1C2=C1CCNCC1,Potency,[4],inactive
same,Potency,[8],inactive
same,Potency,[9],inactive
COc1c2occc2c(OC)c2c(=O)cc(C)oc12,Potency,[4],inactive
same,Potency,[8],inactive
same,Potency,[9],inactive
C#C[C@]1(O)CC[C@H]2[C@@H]3CCc4cc(OC5CCCC5)ccc4[C@H]3CC[C@@]21C,Potency,[4],inactive
same,Potency,[8],inactive
CCCCCCc1ccc(O)cc1O,Potency,[4],inactive
same,Potency,[8],inactive
CCCCCC=CCC=CCCCCCCCC(=O)OCC,Potency,[4],inactive
same,Potency,[8],inactive
same,Potency,[9],inactive
C[C@@H]1C[C@H]2[C@@H]3CCC4=CC(=O)C=C[C@]4(C)[C@@]3(F)[C@@H](O)C[C@]2(C)[C@H]1C(=O)CO,Potency,[4],inactive
same,Potency,[8],inactive
same,Potency,[9],inactive
C=C1C(=C/C=C2\CCC[C@]3(C)[C@@H]([C@H](C)/C=C/[C@@H](O)C4CC4)CC[C@@H]23)C[C@@H](O)C[C@@H]1O,Potency,[4],inactive
same,Potency,[8],inactive
same,Potency,[9],inactive
